Most compounds without a hit are left out; they make up all but 4.7% or so of the library.
ADAM10 inh – inhibits human ADAM10. recombinant ADAM10, EDANS/DABCYL FRET peptide cleavage, 3 h. inhibition, % at 7 µM. 0.62% of 370,000 active. O14672;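 active means inhibition above a per-campaign cutoff equal to the mean of compounds falling between control-based bounds plus 3 SD, cut at about 20% in these data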;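 further: 0% = DMSO wells while the 100% control is not disclosed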
ADAM17 inh – inhibits human ADAM17. inhibition, % at 6.95 µM. recombinant ADAM17, EDANS/DABCYL FRET peptide cleavage. AID 720648. 0.83% of 370,000 active;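 active means inhibition above the mean of compounds lying between control limits plus 3 SD, set per campaign, cut at about 8.5% in these data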;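 further: 0% = DMSO-only wells as the low control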
rCAG RNA binder – binds r(CAG) RNA repeats | inhibition, % at 3 µM | 1.3% of 370,000 active | AID 651821 | r(CAG) RNA repeat, TO-PRO-1 dye displacement fluorescence;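 active means inhibition above the plate cutoff, the mean of all test compounds on that plate plus 3 SD, cut at about 35% in these data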;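 further: 0% = DMSO alone and 100% = 100 µM mitoxantrone as full dye displacement; higher means more dye released from RNA so lower well fluorescence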
MPTP inh – blocks calcium-induced mitochondrial swelling. isolated mouse mitochondria, Ca2+ swelling absorbance, 30 min. inhibition, % at 10 µM. 1.4% of 360,000 active. AID 602449;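 active means inhibition of 50% or more, scaled per plate between neutral and stimulator controls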;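 further: 0% = DMSO wells given calcium and 100% = 1 mM EGTA wells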
KLK7 zymogen act – activates the human kallikrein-7 zymogen; 0.9% of 370,000 active; activation, % at 7 µM; P49862; purified proKLK7, EDANS-DABCYL substrate fluorescence; 100% is mature enzyme control, 0% vehicle;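 active means activation above the mean of all tested compounds plus 3 SD, computed per campaign excluding outliers beyond control limits, cut at about 13% in these data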
Pemphigus Ab inh – blocks pemphigus antibody binding to human desmoglein-3; P32926; DSG3-coupled beads, scFv-anti-DSG3-GFP binding, flow cytometry; hits give low values; binding (percent of control), % at 10 µM; 0.48% of 310,000 active; AID 588358;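 active means binding more than 3 SD below its plate's average and above zero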;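 further: hits lower antibody fragment binding to DSG3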
Rh123 counter – Rhodamine 123 counter-screen of mitochondrial pore hits | shares compounds with MPTP inh | inhibition, % at 10 µM | AID 624504 | 78% of 5,000 active | isolated mitochondria, membrane potential, Rhodamine 123 fluorescence; in the data active means inhibition above about 22%;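 further: 0% = DMSO vehicle and 100% = positive control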
MPTP abs DR – dose response confirmation of mitochondrial permeability transition pore inhibitors. AID 651561. 58% of 780 active. shares compounds with MPTP inh. IC50, µM. isolated mitochondria swelling, absorbance; in the data active means IC50 below about 20 µM
MPTP cs DR – MPTP inhibitor counter-screen activity, dose response | isolated mitochondria counterscreen, fluorescence read-out | AID 651564 | IC50, µM | shares compounds with MPTP inh | 49% of 780 active; in the data active means IC50 below about 80 µM
An asterisk follows results filed as active.

What do the screens show for `CN(C)CCNS(=O)(=O)c1ccc(N2CCN(c3ccc(F)cc3)CC2)c([N+](=O)[O-])c1`?
ADAM10 inh: 4; ADAM17 inh: 1; rCAG RNA binder: 0; MPTP inh: 50*; KLK7 zymogen act: 0; Pemphigus Ab inh: 107; Rh123 counter: -5; MPTP abs DR: 7.1*; MPTP cs DR: 20*

What do the screens show for `Cc1c(C(=O)Nc2cccc([N+](=O)[O-])c2)csc1-c1ccccc1`?
ADAM10 inh: -1; ADAM17 inh: 1; rCAG RNA binder: 5; MPTP inh: 85*; KLK7 zymogen act: 0; Pemphigus Ab inh: 101; Rh123 counter: 89*

What do the screens show for `Cc1ccccc1C(=O)N[C@@H](Cc1cccnc1)C(=O)N1CCC[C@H]1C(=O)NCCc1ccccc1Cl`?
ADAM10 inh: -11; ADAM17 inh: -8; rCAG RNA binder: -1; KLK7 zymogen act: 0

How did CCCCn1nnnc1C(c1cc2ccccc2o1)N(Cc1ccccc1)Cc1ccccc1 (centres undefined) do in these assays?
ADAM10 inh: -9; ADAM17 inh: -5; rCAG RNA binder: 6; MPTP inh: 2; KLK7 zymogen act: 0

What do the screens show for `COc1ccc(N(CC(=O)Nc2ccccc2C)S(=O)(=O)c2ccccc2[N+](=O)[O-])c(OC)c1`?
ADAM10 inh: 8; ADAM17 inh: 2; rCAG RNA binder: 5; MPTP inh: 0; KLK7 zymogen act: 0; Pemphigus Ab inh: 24*

Results for O=C(O)CCCCNCc1ccccc1 ?
ADAM10 inh: 9; ADAM17 inh: 0; rCAG RNA binder: 0; MPTP inh: 0; KLK7 zymogen act: -1; Pemphigus Ab inh: 84

How did CCOC(=O)C1=C(c2ccccc2)N=c2sc(=Cc3cc(OC)c(OC)c(OC)c3)c(=O)n2C1c1cccs1 (centres undefined) do in these assays?
ADAM10 inh: -5; ADAM17 inh: -5; rCAG RNA binder: 13; MPTP inh: 0; KLK7 zymogen act: -2

Results for Cc1ccc2[nH]c3c(N4CCc5ccccc5C4)ncnc3c2c1 ?
ADAM10 inh: -73; ADAM17 inh: -24; rCAG RNA binder: 9; MPTP inh: 106*; KLK7 zymogen act: -1; Pemphigus Ab inh: 112; Rh123 counter: 93*

How did Cn1nc(C(F)(F)F)c(-c2ccc(F)cc2)c1NC(=O)Nc1ccc(F)cc1 do in these assays?
ADAM10 inh: 6; ADAM17 inh: 2; rCAG RNA binder: -1; MPTP inh: 74*; KLK7 zymogen act: 0; Pemphigus Ab inh: 101; Rh123 counter: 89*

How did CCOC(=O)C1=C(O)/C(=C/c2cc(OC)c(OC)c(OC)c2)SC1=Nc1ccc(OC)cc1 do in these assays?
ADAM10 inh: -2; ADAM17 inh: 2; rCAG RNA binder: 7; MPTP inh: 0; KLK7 zymogen act: 0; Pemphigus Ab inh: 102

Results for O=C(N/N=C/c1cn(-c2ccccc2)nc1-c1cccs1)c1ccc(Cl)cc1 ?
ADAM10 inh: -6; ADAM17 inh: 0; rCAG RNA binder: 5; MPTP inh: 70*; KLK7 zymogen act: -1; Pemphigus Ab inh: 113; Rh123 counter: 65*

Results for CCOC(=O)N1CCC(Nc2c(Nc3cccc(CC)c3)c(=O)c2=O)CC1 ?
ADAM10 inh: 4; ADAM17 inh: -4; rCAG RNA binder: 3; MPTP inh: 89*; KLK7 zymogen act: 1; Pemphigus Ab inh: 94; Rh123 counter: 72*

How did COc1cccc(N2CCN(c3ccc4nnc(CCC(=O)N5CCC(C)CC5)n4n3)CC2)c1 do in these assays?
ADAM10 inh: -2; ADAM17 inh: -5; rCAG RNA binder: -9; MPTP inh: -2; KLK7 zymogen act: 0

How did OCC[C@@H]1C[C@H](O)[C@@H](O)[C@@]2(OCc3ccc(CO)cc32)O1 do in these assays?
ADAM10 inh: -3; ADAM17 inh: -3; rCAG RNA binder: 1; MPTP inh: -2; KLK7 zymogen act: 1

What do the screens show for `Cc1ccc(-c2nc3ccc([N+](=O)[O-])cc3[nH]2)cc1`?
ADAM10 inh: 6; ADAM17 inh: 0; rCAG RNA binder: 4; MPTP inh: 76*; KLK7 zymogen act: 0; Pemphigus Ab inh: 97; Rh123 counter: 82*

How did CCC1CCCCN1C(=S)NN=C(C)c1ccccn1 (centres undefined) do in these assays?
ADAM10 inh: -32; ADAM17 inh: -10; rCAG RNA binder: 1; KLK7 zymogen act: 1

How did O=C(Nc1ccc(Cl)c(Cl)c1)Nc1nnc(-c2ccncc2)s1 do in these assays?
ADAM10 inh: -24; ADAM17 inh: -9; rCAG RNA binder: 16; MPTP inh: 102*; KLK7 zymogen act: 0; Pemphigus Ab inh: 94; Rh123 counter: 87*

What do the screens show for `CC(C)NC(=O)c1cc2nc(-c3ccco3)cc(C(F)(F)F)n2n1`?
ADAM10 inh: -255; ADAM17 inh: -83; rCAG RNA binder: -5; MPTP inh: -2; KLK7 zymogen act: 12; Pemphigus Ab inh: 102

Results for COc1ccccc1CCn1cnc(-c2ccc(Br)cc2)c1C(C)C ?
ADAM10 inh: 15; ADAM17 inh: 6; rCAG RNA binder: 3; MPTP inh: -2; KLK7 zymogen act: 1

How did O=C(NCCC(=O)N1CCN(S(=O)(=O)c2ccc(Cl)cc2)CC1)Nc1ccccc1 do in these assays?
ADAM10 inh: 4; ADAM17 inh: -1; rCAG RNA binder: -2; MPTP inh: -3; KLK7 zymogen act: 0; Pemphigus Ab inh: 93

Results for C[C@H]1CN([C@@H](C)CO)C(=O)CCCn2nncc2CO[C@H]1CN(C)S(=O)(=O)c1cccs1 ?
ADAM10 inh: -30; ADAM17 inh: -4; rCAG RNA binder: 2; MPTP inh: 1; KLK7 zymogen act: 0; Pemphigus Ab inh: 103

How did CCOC(=O)C1CCCN(S(=O)(=O)c2ccc3c(c2)N(C)C(=O)CC(=O)N3C)C1 (centres undefined) do in these assays?
ADAM10 inh: -8; ADAM17 inh: -4; rCAG RNA binder: -3; MPTP inh: -1; KLK7 zymogen act: 0; Pemphigus Ab inh: 105

Results for COc1ccc(-c2noc(CCCCC(=O)N3CCN(c4cc(C)ccc4C)CC3)n2)cc1 ?
ADAM10 inh: 4; ADAM17 inh: 1; rCAG RNA binder: 3; MPTP inh: 97*; KLK7 zymogen act: -1; Pemphigus Ab inh: 112; Rh123 counter: 104*

How did CN(C)c1ccc(NC(=O)Nc2csc3ccccc23)cc1 do in these assays?
ADAM10 inh: 11; ADAM17 inh: 5; rCAG RNA binder: 19; MPTP inh: 52*; KLK7 zymogen act: 0; Pemphigus Ab inh: 93; Rh123 counter: 54*

Source: PubChem BioAssay
